Anesthetic bind: candidate novel general anesthetic via apoferritin binding; apoferritin/1-aminoanthracene competitive binding, fluorescence; Potency, µM (highest dose often 77.5 µM), without a hit: at the top dose activity change, negative = displacement, most hits filed as inhibitors; hit rate 0.074% among 350,000; AID 485281; further: potency means the concentration at half of the fitted maximal effect; on the % scale 0 is the no-effect control and ±100 the full control effect; nearly all actives have a fitted effect of over 20% in size
Target sequence (P02791 2-175 limits assumed): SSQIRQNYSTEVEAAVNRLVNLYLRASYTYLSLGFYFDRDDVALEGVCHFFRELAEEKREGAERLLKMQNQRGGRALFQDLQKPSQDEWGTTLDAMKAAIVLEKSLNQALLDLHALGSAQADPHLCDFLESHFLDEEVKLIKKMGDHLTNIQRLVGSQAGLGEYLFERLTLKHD
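Apoferritin-based anesthetic binding model; compound displacement of fluorescent 1-AMA measured as endpoint fluorescence after 10 minutes at room temperature, scaled to free-ligand and complex controls.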
IDH1 R132H inh: human IDH1 R132H inhibition; IDH1-R132H enzyme, NADPH consumption, diaphorase/resazurin fluorescence; O75874; Potency, µM (series often up to 76.6 µM), without a hit: at the highest dose activity change, negative = inhibition, usual class: inhibitors; AID 602179; hit rate 0.093% among 390,000; further: potency means the concentration at half of the fitted maximal effect; on the % scale 0 is the no-effect control and ±100 the full control effect; nearly all actives have a fitted effect of over 65% in size
Target sequence (O75874 whole entry R132H, stated change not applied): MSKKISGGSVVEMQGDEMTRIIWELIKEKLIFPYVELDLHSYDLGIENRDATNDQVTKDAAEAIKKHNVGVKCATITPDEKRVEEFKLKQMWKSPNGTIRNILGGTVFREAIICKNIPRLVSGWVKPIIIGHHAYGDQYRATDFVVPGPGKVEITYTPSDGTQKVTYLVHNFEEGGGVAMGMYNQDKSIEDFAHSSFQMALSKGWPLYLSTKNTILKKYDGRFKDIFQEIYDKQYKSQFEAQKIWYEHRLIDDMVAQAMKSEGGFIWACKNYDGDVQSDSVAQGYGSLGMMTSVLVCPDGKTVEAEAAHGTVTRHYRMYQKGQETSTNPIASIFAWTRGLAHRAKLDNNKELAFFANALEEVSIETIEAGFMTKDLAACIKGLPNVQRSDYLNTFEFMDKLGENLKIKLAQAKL
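IDH1-R132H (0.5 ug/mL) preincubated 30 min with compound, then NADPH (0.016 mM) and alpha-KG (2 mM) added; 80 min at RT, pH 7.5. Remaining NADPH coupled via diaphorase/resazurin to fluorescence (540/590 nm); concentration-response curves normalized to no-enzyme control.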
Nrf2 ARE act: activates Nrf2 signaling | AID 624171 | AREc32 ARE-luciferase reporter (MCF7-derived line), luminescence, 24 h | Potency, µM (titrated, usually from 46.1 µM), for the others: top-dose activation, most hits filed as activators | hit rate 0.31% among 410,000; further: potency means the concentration at half of the fitted maximal effect; % of control where 0% means no effect; nearly all actives have a fitted effect of over 65% in size
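Luciferase luminescence (Steady-Glo, 30 min at room temperature) served as the read-out of ARE activation in AREc32 cells treated with compounds for 24 hr at 37 deg C.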
A549 tox: kills or reduces viability of A549 cells in Nrf2 counter-screen; A549 ARE-Fluc cells, CellTiter-Fluor viability, 18-24 h; Potency, µM (series often up to 46 µM), without a hit: at the top dose activity change, negative = cytotoxicity, actives largely listed as inhibitors; hit rate 0.16% among 390,000; further: potency means the concentration at half of the fitted maximal effect; on the % scale 0 is the no-effect control and ±100 the full control effect
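A549 ARE_Fluc cells in 5% FBS OPTI-MEM were exposed to compounds in concentration-response for 18-24 h at 37 deg C. Viability was read by CellTiter-Fluor fluorescence (Ex 405/Em 525) after 30 min, before the luciferase read.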
Giardia killer: kills Giardia lamblia; Giardia lamblia trophozoite viability; activity change, % at 7.66 µM, hits read low; hit rate 0.15% among 340,000; in the data active means activity change below about -80%; inconclusive means between about -30% and that limit;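 further: parasites exposed to compound for two days anaerobically before the ATP read; on the % scale 0 is the no-effect control and ±100 the full control effect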
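Trophozoite viability was measured as ATP-dependent luminescence, read 15-30 min after reagent addition. Before that, parasites at 100 cells/well were exposed to compounds for 48 h, anaerobically, at 37 deg C.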
Nrf2 block: blocks Nrf2 signaling; A549 ARE-Fluc reporter, luciferase luminescence, 18-24 h; Potency, µM (highest dose often 46 µM), for inactives: at the top dose activity change, negative = inhibition, actives largely listed as inhibitors; hit rate 2.1% among 360,000; AID 504444; further: potency means the concentration at half of the fitted maximal effect; on the % scale 0 is the no-effect control and ±100 the full control effect; nearly all actives have a fitted effect of over 60% in size
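Two sequential reads on A549 ARE_Fluc cells exposed to compound for 18-24 h: a CellTiter-Fluor fluorescence read for viability, then a luciferase luminescence read for Nrf2/ARE activity.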
IDH1 autofl: counter-screen for mutant IDH1 inhibitors: fluorescence interference | shares compounds with IDH1 R132H inh | Resorufin detection reagent fluorescence interference, cell-free | inhibition of signal, % at 51.2 µM | 750 tested, under 10 active | AID 623980;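 further: 0% = wells with normal resorufin and full inhibition = wells lacking resorufin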
WT IDH1 inh: inhibits human wild-type IDH1, mutant selectivity check; shares compounds with IDH1 R132H inh; WT IDH1 enzyme, NADPH diaphorase/resazurin fluorescence; Potency, µM (top dose mostly 115 µM), inactives show top-dose activity change, negative = inhibition, most hits filed as inhibitors; hit rate 9% among 750; AID 623995;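 further: potency means the concentration at half of the fitted maximal effect; 0% = full WT IDH1 enzyme control and full inhibition = no enzyme wells; nearly all actives have a fitted effect of over 55% in size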
Target sequence (O75874 whole entry, looked up): as the sequence (O75874 whole entry R132H, stated change not applied) above, with H132R counted along it
IDH1 R132H conf: inhibits human mutant IDH1 enzyme in cherrypick confirmation | Potency, µM (series often up to 76.6 µM), without a hit: at the top dose activity change, negative = inhibition, most hits filed as inhibitors | hit rate 83% among 750 | AID 624002 | IDH1 R132H enzyme, NADPH diaphorase/resazurin fluorescence | shares compounds with IDH1 R132H inh; further: potency means the concentration at half of the fitted maximal effect; nearly all actives have a fitted effect of over 50% in size
Starred values were filed as active, the others as inactive; u = inconclusive; x = no result given; [ ] = remark or other dose. Most compounds without a hit are left out; they make up all but 2.3% or so of the library. Unless noted, the call rests on the fitted dose curve; in most records, active means well fitted curve in the direction sought with a large enough effect; inconclusive means small, poorly fitted or top-dose-only effect, or another doubt; inactive means no such curve, though single readings can be large; an effect the other way counts as inactive or inconclusive.

SMILES | Anesthetic bind | IDH1 R132H inh | Nrf2 ARE act | A549 tox | Giardia killer | Nrf2 block | IDH1 autofl | WT IDH1 inh | IDH1 R132H conf
CCC(=O)C1=C(c2ccc(Cl)cc2)N(C(=O)CC)n2c(C)nnc2S1 | -10% | 45µM* | 21% | -1% | x | x | -13 | 299% | 14µM*
CC(Sc1nnc(-c2ccc(Cl)cc2Cl)n1Cc1ccccc1)C(=O)Nc1nccs1 (stereo unspecified) | -8% | -20% | 3% | -25% | 0 | u | x | x | x
CCCOc1ccc(C2C(C(=O)c3ccc(C)o3)=C(O)C(=O)N2Cc2ccco2)cc1OCC (stereo unspecified) | -13% | 52µM* | 5% | -23% | -13 | u | -1 | 6% | u
Cc1ccc(N(C(=O)Cc2cccs2)C(C(=O)NC2CCCCC2)c2ccccn2)cc1C (stereo unspecified) | -16% | u | 0% | u | 11 | u | -1 | 2% | 10µM*
CC(C)c1ccc(S(=O)(=O)N2CCN(CCC(=O)Nc3ccc(N(C)C)cc3)CC2)cc1 | -7% | 46µM* | 0% | 2% | -1 | x | -1 | -1% | 22µM*
O=C(c1ccccc1F)N1CCN(c2ccc([N+](=O)[O-])c(NCc3cccnc3)c2)CC1 | -13% | 1% | 6% | -12% | 19 | u | x | x | x
O=C(Nc1ccc2c(c1)OCO2)C1CCN(S(=O)(=O)c2ccc3c(c2)OCCO3)CC1 | -4% | 4% | 2% | -7% | 17 | u | x | x | x
CCn1c2ccccc2c2cc(C3C(C#N)=C(N)Oc4n[nH]c(COC)c43)ccc21 (stereo unspecified) | -8% | 52µM* | 8% | -15% | 1 | u | 4 | -4% | 20µM*
O=C(O)CCN1C(=O)/C(=C/c2cn(-c3ccccc3)nc2-c2cccs2)SC1=S | -5% | u | 4%[9.22 µM] | -29% | 0 | u | x | x | x
O=C(Nc1ccc(S(=O)(=O)N2CCOCC2)cc1)c1ccc2c(c1)S(=O)(=O)c1ccccc1C2=O | -9% | u | 0% | 0% | -6 | -10% | 3 | 5% | 4µM*
O=C(NC1CCN(Cc2ccccc2)CC1)c1cccc(S(=O)(=O)Nc2ccc(Br)cc2)c1 | x | 3% | 4% | -16% | 4 | u | x | x | x
Cc1cccc(N(C(=O)c2snc(C(N)=O)c2N)C(C(=O)NC2CCCC2)c2ccc(C)o2)c1 (stereo unspecified) | -16% | u | 4% | -4% | 10 | u | 1 | 8% | 25µM*
Cc1ccc(Sc2ccc(NC(=O)CCl)cc2)c(C)c1 | u | 52µM* | u | 4% | -20 | -9% | 3 | u | 45µM*
CC1(C)Oc2ccc3ccc(=O)oc3c2/C(=C/Nc2ccccn2)C1=O | u | 29µM* | -1% | -20% | 9 | -25% | -7 | 39% | 11µM*
CC1(C(=O)NS(=O)(=O)c2cccs2)CCN1C(=O)CCc1ccc(Cl)cc1Cl (stereo unspecified) | x | x | -1% | x | x | x | x | x | x
COc1ccc(-c2nn(-c3ccccc3)cc2/C=C2/SC(=S)N(CCC(=O)O)C2=O)c(C)c1 | -6% | 46µM* | 0% | u | -10 | u | 2 | u | 35µM*
N#CC(=C1C=C(Br)C(=NO)C=C1Cl)c1ccc(Cl)cc1 | x | u | u | x | x | x | 6 | u | 28µM*
Cc1cc(C)n(CCNC(=O)c2cc(COc3ccc4ncccc4c3)on2)n1 | 6% | -13% | 0% | 2% | -5 | u | x | x | x
O=C1[C@H]2[C@H]3[C@H](O)[C@H](O)C/C(=N/OC[C@@H](O)COCc4ccco4)[C@H]3CC[C@@H]2C(=O)N1Cc1ccccc1 | -15%[15.3 µM] | x | x | x | x | x | x | x | x
O=[N+]([O-])c1cccc(-c2nc(-c3ccncc3)no2)c1 | -8% | -12% | 14% | -2% | -14 | x | x | x | x
O=C1c2[nH]nc(-c3ccc(F)cc3)c2C(c2ccccc2F)N1c1ccccc1 (stereo unspecified) | u | u | -3% | -7% | x | u | 1 | 1% | u
CCn1cc2nc(SCc3cc(C)ccc3C)n(CCc3ccccc3)c(=O)c2n1 | 8% | 10% | -1% | -10% | x | u | x | x | x
COc1cc(C2C3CN(C)CC=C3C(C#N)=C(N)C2(C#N)C#N)ccc1OC(C)C (stereo unspecified) | -4% | u | 2% | -10% | 8 | 2% | 1 | 15% | -7%
CCCCOc1ccc(CNC(=O)c2ccc(NC(=O)N3CCCCc4ccccc43)cc2)cc1 | 4% | -7% | -1% | 4% | x | u | x | x | x
Cc1ccc(C)c(C(O)c2ncc(-c3ccccc3Cl)[nH]2)c1 (stereo unspecified) | x | x | 0% | x | x | x | x | x | x
SMILES | Anesthetic bind | IDH1 R132H inh | Nrf2 ARE act | A549 tox | Giardia killer | Nrf2 block | IDH1 autofl | WT IDH1 inh | IDH1 R132H conf
COc1cc(NC(=O)Nc2nnc([C@H]3C[C@H](O)[C@@H](CO)O3)s2)cc(OC)c1 | x | x | 0% | x | x | x | x | x | x
COc1ccc(C(CNC(=O)c2cccc(S(=O)(=O)Nc3ccc(F)cc3)c2)N2CCCCC2)cc1 (stereo unspecified) | x | -10% | 3% | -16% | -25 | -4% | x | x | x
Cc1ccc(NC2(c3nnnn3-c3c(C)cccc3C)CCCCC2)cc1 | -16% | 58µM* | 8% | 25% | -26 | 8% | -8 | 0% | -12%
COC(=O)C1=NOC2(C=C(Br)C(OC)=C(Br)C2=O)C1 (stereo unspecified) | -10%[15.3 µM] | x | x | x | x | x | x | x | x
CC(NC(=O)c1ccc2c(c1)N(Cc1cccc(F)c1)C(=O)c1ccccc1S2)c1ccccc1 (stereo unspecified) | -13% | -8% | 4% | 12% | x | x | x | x | x
CC(=O)c1ccc(NS(=O)(=O)c2cccc(S(=O)(=O)c3ccc(Cl)cc3)c2)cc1 | 45% | u | 0% | 16% | x | -18% | 7 | -1% | 45µM*
CCCCCCCCCCCCC/C=C/C(O)C(COP(=O)(O)OCCN)NC(=O)CCCCCCCCCCCCCCCCC (stereo unspecified) | 106% | x | x | x | x | x | x | x | x
Cn1c(=O)c2c(nc(NCc3ccco3)n2C)n(C)c1=O | 4% | 6% | 27% | 1% | -7 | 4% | x | x | x

Assay outcomes deposited in PubChem BioAssay by National Center for Advancing Translational Sciences (NCATS).
